# Laboratory results as given in PubChem BioAssay (EPA / NIEHS).
# Results filed as inconclusive are left out. Calls of active or inactive are those of the source. Rule for the calls: active = hit-call score of the fitted dose curve at least 0.9, where 1 is the maximum; inconclusive = response in the unintended direction; inactive = score below 0.9.
# Assay: CCTE_Deisenroth_AIME_96WELL_CTox_Inactive: Cytotoxicity Assessment (CTOX) in CCTE's 96-well Estrogen Receptor Transactivation Assay without AIME metabolic competence (metabolism negative), Deisenroth Lab (AID 2284029)
# Outline: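 Metabolism-negative mode: alginate-water lids without rat S9, 2 h pre-incubation of 10-point series (0.002 - 200 uM). Conditioned medium on VM7Luc4E2 cells 24 h; loss of fluorescent live-cell protease signal marks cytotoxicity.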
structure (smiles),measurement,value
Cn1c(=O)c2c(ncn2C)n(C)c1=O,outcome,inactive
